Data on 9 molecules can be found in PubChem BioAssay.

The structures appear in SMILES notation. The source made the active and inactive calls.

The nature of experiment [1]: compound effects on lung adenocarcinoma cell viability – A549, calcein-AM fluorescence, 48 h, basal, profiling panel (AID 1162). Further: test concentration not given here. The settings on record: higher = more signal.
A short description of experiment [2]: compound effects on differentiated 3T3-L1 adipocyte viability – cell-based, 3T3-L1 adipocytes, calcein-AM fluorescence, 48 h, basal, profiling panel (AID 1163). Further: test concentration not given here. As to conditions: 3T3-L1 adipocytes viability, higher = more signal.
A short description of experiment [3]: compound effects on hepatocellular carcinoma cell viability – HepG2, calcein-AM fluorescence, 48 h, basal, profiling panel (AID 1164). Further: test concentration not given here. As to conditions: higher = more signal.
The nature of experiment [4]: compound effects on multiple myeloma cell viability – MM1S, calcein-AM fluorescence, 48 h, basal, profiling panel (AID 1165). Further: test concentration not given here. As to conditions: higher = more signal.
Experiment [5] can be described thus: calcein-AM signal in unstimulated myeloma cells – cell-based, calcein-AM fluorescence, 48 h, PK04 Diversity Set, profiling panel (AID 1166).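 Further: cells grown under basal conditions without added stimulus; test concentration not given here.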 The settings on record: RPMI8226 myeloma viability, higher = more signal.
The nature of experiment [6]: JC-1 mitochondrial signal, unstimulated HepG2 cells – cell-based, JC-1 fluorescence, 24 h, 100 nL compound, profiling panel (AID 1167). Further: test concentration not given here. The settings on record: HepG2 mitochondrial potential, higher = more signal.
A short description of experiment [7]: JC-1 mitochondrial signal, unstimulated adipocytes – cell-based, JC-1 fluorescence, 3T3-L1 adipocytes, 24 h, 100 nL compound, profiling panel (AID 1168). Further: test concentration not given here. The settings on record: JC-1 mitochondrial fluorescence, higher = more signal, called active from +8 up or from −8 down.
The nature of experiment [8]: JC-1 mitochondrial signal, unstimulated myeloma cells – cell-based, JC-1 fluorescence, RPMI8226, 24 h, 100 nL compound, profiling panel (AID 1169). Further: test concentration not given here. The settings on record: JC-1 mitochondrial potential fluorescence, higher = more signal.
Experiment [9] can be described thus: JC-1 mitochondrial signal, unstimulated MM1S myeloma – cell-based, JC-1 fluorescence, 24 h, 100 nL compound, profiling panel (AID 1170). Further: test concentration not given here. The settings on record: MM1S mitochondrial potential, higher = more signal.
A short description of experiment [10]: resazurin metabolic signal in A549 cells – cell-based, resazurin fluorescence, 24 h, PK04 Diversity Set, profiling panel (AID 1171). Further: test concentration not given here. As to conditions: A549 viability, higher = more signal, called active from +8 up or from −8 down.
Experiment [11] can be described thus: resazurin metabolic signal in HepG2 cells – cell-based, resazurin fluorescence, 24 h, PK04 Diversity Set, profiling panel (AID 1172). Further: test concentration not given here. The settings on record: HepG2 viability, higher = more signal.
A short description of experiment [12]: budding yeast growth changes without added modifier – OD600, strain BY4716, 24 h, basal condition, primary screen (AID 1173). As to conditions: S. cerevisiae BY4716 growth, OD600, 24 h; higher = more signal, called active from +8 up or from −8 down.
The nature of experiment [13]: viability profiling in MM1S myeloma cells – cell-based, resazurin fluorescence, basal, 24 h, PK04 Diversity Set, profiling panel (AID 1174). Further: test concentration not given here. The settings on record: higher = more signal, called active from +8 up or from −8 down. In general terms: Alamar Blue is a resazurin reagent that responds to reducing activity.
In experiment [14] the target is Dihydroorotate dehydrogenase (quinone), mitochondrial (Plasmodium falciparum (isolate 3D7)) (UniProt Q08210). The experiment can be described thus: inhibition of P. falciparum DHODH – biochemical, C-terminal His tag, absorbance 600 nm, primary screen (AID 1175).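 Further: recombinant parasite enzyme with a five histidine tag at its C terminus; test concentration not given here.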 The settings on record: PfDHODH enzyme, DCIP absorbance 600 nm; higher = more signal, called active from +8 up or from −8 down.
Sequence of Dihydroorotate dehydrogenase (quinone), mitochondrial (Plasmodium falciparum (isolate 3D7)) (Q08210 whole entry, looked up): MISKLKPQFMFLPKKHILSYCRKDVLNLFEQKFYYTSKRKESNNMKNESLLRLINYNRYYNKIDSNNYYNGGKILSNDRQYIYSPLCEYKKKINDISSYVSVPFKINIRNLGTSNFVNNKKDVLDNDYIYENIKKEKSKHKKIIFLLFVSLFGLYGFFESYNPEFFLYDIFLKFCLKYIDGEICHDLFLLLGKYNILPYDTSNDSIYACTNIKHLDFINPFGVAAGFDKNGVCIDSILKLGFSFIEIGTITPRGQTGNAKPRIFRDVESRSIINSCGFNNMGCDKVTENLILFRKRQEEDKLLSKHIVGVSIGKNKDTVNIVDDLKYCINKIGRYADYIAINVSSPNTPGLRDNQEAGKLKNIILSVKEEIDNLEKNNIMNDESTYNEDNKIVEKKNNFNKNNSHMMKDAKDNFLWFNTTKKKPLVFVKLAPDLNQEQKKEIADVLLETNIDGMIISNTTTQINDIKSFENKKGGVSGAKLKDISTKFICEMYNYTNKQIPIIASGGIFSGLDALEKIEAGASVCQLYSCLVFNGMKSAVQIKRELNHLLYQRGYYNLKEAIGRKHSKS

The nature of experiment [15]: growth modulation of vineyard yeast isolate – strain RM11-1a, OD600, basal, 24 h, primary screen (AID 1177).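 Further: cultures grown under basal conditions with no added stressor; test concentration not given here.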 As to conditions: S. cerevisiae RM11-1a growth, OD600, 24 h; higher = more signal, called active from +8 up or from −8 down.
A short description of experiment [16]: growth of efflux-deficient E. coli DRC39 – strain DRC39, OD650, 24 h, E. coli filamentation inducers, primary screen (AID 1178).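 Further: growth measured as culture turbidity by optical density at 650 nm; test concentration not given here.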 As to conditions: E. coli DRC39 acrAB, higher = more signal, called active from +8 up or from −8 down.
Experiment [17] can be described thus: growth of efflux-deficient E. coli DRC39 – strain DRC39, OD650, 48 h, E. coli filamentation inducers, primary screen (AID 1179).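 Further: screen aims at cell division blockers that make cells filament.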 As to conditions: E. coli DRC39 delta-acrAB growth, higher = more signal, called active from +8 up or from −8 down.
Experiment [18] in a line: viability profiling in RPMI8226 myeloma cells – cell-based, resazurin fluorescence, basal, 24 h, PK04 Diversity Set, profiling panel (AID 1180).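 Further: RPMI8826 multiple myeloma cell line at 5000 cells per well; test concentration not given here.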 The settings on record: higher = more signal.
Experiment [19] concerns the target E3 ubiquitin-protein ligase XIAP (Homo sapiens) (UniProt P98170). The experiment can be described thus: small molecules binding XIAP protein – biophysical, small-molecule microarray, fluorescence 635 nm, primary screen (AID 1181).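 Further: score merges 667 nm emission and signal to noise over triplicate slides.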 As to conditions: higher = more signal.

Sequence of E3 ubiquitin-protein ligase XIAP (Homo sapiens) (P98170 whole entry, looked up): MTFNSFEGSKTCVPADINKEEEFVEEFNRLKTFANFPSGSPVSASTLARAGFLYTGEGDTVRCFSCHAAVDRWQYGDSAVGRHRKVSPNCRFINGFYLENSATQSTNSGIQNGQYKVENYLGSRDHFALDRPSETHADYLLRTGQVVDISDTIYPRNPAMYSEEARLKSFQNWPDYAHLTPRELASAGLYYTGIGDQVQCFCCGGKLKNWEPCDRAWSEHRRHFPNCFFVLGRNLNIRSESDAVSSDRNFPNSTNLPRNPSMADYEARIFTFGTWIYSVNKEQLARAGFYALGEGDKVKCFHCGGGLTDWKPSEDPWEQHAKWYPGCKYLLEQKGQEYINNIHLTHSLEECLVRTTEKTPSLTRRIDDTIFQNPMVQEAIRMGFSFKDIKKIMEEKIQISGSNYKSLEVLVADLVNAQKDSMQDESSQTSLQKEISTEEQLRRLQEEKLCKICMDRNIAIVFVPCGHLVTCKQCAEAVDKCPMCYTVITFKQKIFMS

For the molecule `CO[C@H]1O[C@H](CO)[C@@H](OC(=O)Nc2ccc(Oc3ccccc3)cc2)[C@H](OC(=O)Nc2ccccc2-c2ccccc2)[C@H]1OC(=O)Nc1ccccc1-c1ccccc1`, the z-score in [1] was -4.22; in experiment [2] it was 1.59; in experiment [3] it was -4.47; in experiment [4], -3.39; in [5], -4.01; in experiment [6], -1.37. For the same molecule, the z-score was 1.64 (inactive) in [7]; -0.646 in experiment [8]; -1.81 in [9]; -4.85 (inactive) in experiment [10]; -2.96 in experiment [11]; 1.94 (inactive) in experiment [12]. For the same molecule, the z-score in experiment [13] was -3.97 (inactive); in experiment [15], 4.09 (inactive); in experiment [16] it was 0.275 (inactive); in experiment [17] it was -0.534 (inactive); in experiment [18] it was -2.5. In addition, the composite z-score was -0.326 (inactive) in experiment [14] and 0.344 in experiment [19].

Regarding `O=C1c2ccccc2[C@](Cc2ccccc2I)(C(=O)NCC(F)(F)F)[C@H](c2ccc(CO)cc2)N1Cc1ccccc1C(F)(F)F`, the z-score in [1] is 0.187; in experiment [2] it was 1.31; in experiment [3], -0.529; in experiment [4] it was -2.72; in experiment [5], -2.27; in experiment [6], 0.535. Also, the z-score in experiment [7] is -0.225 (inactive); in experiment [8] it was -0.248; in experiment [9], 0.415; in experiment [10], 1.32 (inactive); in [11] it was 0.226; in [12], -1.29 (inactive). Moreover, the z-score in experiment [13] is 1.13 (inactive); in experiment [15] it was -0.719 (inactive); in experiment [16], 0.775 (inactive); in experiment [17], 0.23 (inactive); in [18] it was 1.69. For the same molecule, the composite z-score in [14] was -0.449 (inactive); in experiment [19], -0.174.

Take `O=C1c2ccccc2[C@](Cc2ccccc2I)(C(=O)O)[C@H](c2ccc(CO)cc2)N1C1CCCCC1`: the z-score in experiment [1] was 0.0699; in experiment [2], 2.82; in experiment [3], -0.0275; in experiment [4], 0.832; in [5], -3.14; in experiment [6] it was 0.0952. Also, the z-score in experiment [7] is -0.641 (inactive); in experiment [8], -0.193; in experiment [9], 0.148; in [10], 1.07 (inactive); in experiment [11], -0.221; in [12], -1.14 (inactive). Further, the z-score in [13] is 1.8 (inactive); in [15], -1.05 (inactive); in [16], 0.938 (inactive); in experiment [17], 0.832 (inactive); in experiment [18], 1.36. The composite z-score was -0.0088 (inactive) in experiment [14] and 0.0225 in [19].

`CC(C)[Si]1(C(C)C)O[C@@H](c2ccccc2)c2cc(C3CC3)nc(-c3ccc(Oc4ccccc4)cc3)c21`: the z-score in experiment [1] is -0.654; in experiment [2] it was 1.31; in experiment [3], 0.0626; in experiment [4], -0.964; in experiment [5], 0.391; in [6], 0.484. In addition, the z-score in experiment [7] is 0.924 (inactive); in experiment [8], 0.38; in experiment [9], 0.484; in [10], 1.6 (inactive); in [11] it was 1.08; in [12] it was -0.225 (inactive). For the same molecule, the z-score in experiment [13] is 1.35 (inactive); in experiment [15], 1.15 (inactive); in [16] it was 1.3 (inactive); in experiment [17] it was 0.734 (inactive); in experiment [18], 0.688. The composite z-score in experiment [14] was 0.967 (inactive); in experiment [19] it was -0.267.

For the molecule `COc1cccc([C@@H]2[C@@H](C)CC[C@H]3C(=O)N(C)[C@@H](C(C)C)C(=O)N23)c1`, the z-score is 0.908 in [1]; 0.323 in experiment [2]; 0.445 in [3]; 0.344 in experiment [4]; 1.44 in experiment [5]; 0.0824 in [6]. Besides, the z-score was 0.517 (inactive) in experiment [7]; -0.338 in [8]; 0.64 in experiment [9]; 0.65 (inactive) in experiment [10]; 0.989 in experiment [11]; -1.32 (inactive) in experiment [12]. Moreover, the z-score in experiment [13] was 0.708 (inactive); in [15], 0.192 (inactive); in experiment [16] it was 0.847 (inactive); in [17], 0.836 (inactive); in experiment [18], 1.67. Also, the figures for the composite z-score in [14] and in [19] were 0.295 (inactive) and 0.258, respectively.

In the case of `CCN1C(C)=C(C(=O)OC)[C@@H](c2ccccc2)N2C(=O)[C@](O)(C(=O)OC)[C@@H](c3ccccc3)C(C(C)=O)=C12`, the z-score was 0.158 in experiment [1]; 2.15 in experiment [2]; -0.473 in experiment [3]; 0.244 in experiment [4]; -0.918 in [5]; 1.35 in experiment [6]. For the same molecule, the z-score in [7] is 0.982 (inactive); in experiment [8], 0.195; in experiment [9] it was -0.14; in experiment [10], -0.468 (inactive); in [11], -0.267; in experiment [12], -2.6 (inactive). Further, the z-score is 1.43 (inactive) in [13]; -1.84 (inactive) in experiment [15]; -0.891 (inactive) in experiment [16]; -2 (inactive) in [17]; 0.554 in experiment [18]. Besides, the composite z-score in experiment [14] was -5.15 (inactive); in experiment [19], -0.0167.

On to `CCCC[C@H]1OB(O)C[C@H]2C1=C(COC)C[C@H]1C(=O)N(Cc3ccccc3)C(=O)[C@H]12`, for which the z-score in experiment [1] was 0.485; in [2], 0.938; in [3] it was -0.0393; in [4], 0.405; in experiment [5], -0.537; in [6] it was 0.987. Moreover, the z-score in experiment [7] was 0.835 (inactive); in experiment [8], 0.361; in experiment [9], 1.46; in [10], 0.272 (inactive); in [11], 1.13; in [12], -3.65 (inactive). In addition, the z-score in [13] is 0.518 (inactive); in [15] it was -1.67 (inactive); in experiment [16], 2.53 (inactive); in [17], 0.942 (inactive); in [18], 0.283. Moreover, the composite z-score in experiment [14] was 0.282 (inactive); in experiment [19] it was -0.12.

Regarding `C=CCNC(=O)[C@@H]1[C@H]2C(=O)O[C@H](c3ccccc3)[C@H](c3ccccc3)N2[C@H](c2ccc(OCCO)cc2)[C@@]12C(=O)N(C(=O)OCCOC)c1ccc(C#CC3(O)CCCCCC3)cc12`, the z-score is 0.0803 in experiment [1]; 3.14 in experiment [2]; -1.53 in [3]; -1.07 in experiment [4]; -1.16 in [5]; -1.43 in experiment [6]. Further, the z-score in [7] was 0.738 (inactive); in experiment [8] it was -0.814; in [9], -1.05; in [10], 0.338 (inactive); in [11], 0.14; in experiment [12], -0.985 (inactive). For the same molecule, the z-score in [13] was 0.39 (inactive); in experiment [15] it was 0.442 (inactive); in experiment [16] it was 0.862 (inactive); in experiment [17], 0.351 (inactive); in experiment [18] it was 0.239. Moreover, the composite z-score in experiment [14] was -1.57 (inactive); in experiment [19], 0.276.

On to `O=C1c2ccccc2[C@](Cc2ccccc2I)(C(=O)NCc2ccccc2)[C@H](c2ccc(CO)cc2)N1Cc1ccccc1C(F)(F)F`, for which the z-score in [1] is 0.582; in experiment [2] it was 1.06; in experiment [3], 0.185; in experiment [4], -0.698; in experiment [5] it was 0.0474; in experiment [6], 1.11. The z-score in experiment [7] is 0.789 (inactive); in experiment [8] it was 0.467; in [9] it was 0.463; in experiment [10], 0.584 (inactive); in [11] it was 0.716; in [12] it was -0.712 (inactive). In addition, the z-score was 1.32 (inactive) in experiment [13]; 0.758 (inactive) in experiment [15]; 0.0438 (inactive) in experiment [16]; 0.0442 (inactive) in experiment [17]; 1.21 in [18]. Further, the composite z-score in experiment [14] was 0.309 (inactive); in experiment [19] it was -0.17.
